Screening results as filed in PubChem.
Only a selection was taken, and hits are over-represented in it overall.
Artemis inh = Artemis (human) endonuclease inhibition; recombinant Artemis, quenched FAM hairpin cleavage fluorescence; actives 0.78% (n = 30,000); AID 686954; inhibition, % at 10 µM;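 active = at 10 µM dose, at least 30% inhibition, measured as corrected fluorescence normalized to stimulator and neutral control wells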
Target sequence (Q96SD1 whole entry, looked up): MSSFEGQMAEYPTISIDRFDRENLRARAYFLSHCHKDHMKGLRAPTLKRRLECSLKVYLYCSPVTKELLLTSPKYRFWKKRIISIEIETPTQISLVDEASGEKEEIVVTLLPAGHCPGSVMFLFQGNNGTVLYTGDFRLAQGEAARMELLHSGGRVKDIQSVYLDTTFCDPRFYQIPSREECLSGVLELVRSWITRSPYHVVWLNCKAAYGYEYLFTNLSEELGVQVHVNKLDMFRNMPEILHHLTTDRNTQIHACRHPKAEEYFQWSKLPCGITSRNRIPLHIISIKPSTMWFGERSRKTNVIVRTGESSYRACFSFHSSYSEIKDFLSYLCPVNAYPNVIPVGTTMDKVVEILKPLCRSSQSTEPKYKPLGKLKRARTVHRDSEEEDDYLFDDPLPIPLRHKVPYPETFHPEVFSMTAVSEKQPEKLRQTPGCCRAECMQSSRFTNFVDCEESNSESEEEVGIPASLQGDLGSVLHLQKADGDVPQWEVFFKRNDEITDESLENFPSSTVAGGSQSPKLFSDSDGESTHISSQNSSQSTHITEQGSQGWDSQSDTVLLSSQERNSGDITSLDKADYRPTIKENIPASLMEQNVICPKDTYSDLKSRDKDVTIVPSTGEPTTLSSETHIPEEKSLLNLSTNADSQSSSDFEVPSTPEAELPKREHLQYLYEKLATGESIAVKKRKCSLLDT
Of the large screens only hits and unclear results are named; the others gave an inactive call.

C=CCSc1nc(NC)c2sccc2n1	none
COc1ccc(S(=O)(=O)Nc2ccc3c(c2)OCCO3)cc1Cl	none
Cc1cc(NS(=O)(=O)c2ccc(NC(=O)c3ccco3)cc2)no1	none
O=C(O)CC(C(=O)O)N1C(=O)/C(=C/c2ccc(-c3nc4ccccc4s3)o2)SC1=S (stereo not given)	Artemis inh 64
CO/N=C(/CNC(=O)c1ccc(F)cc1)c1ccc(Cl)cc1	none
N#Cc1c(NC(=O)CCn2cnc3ccccc3c2=O)oc(-c2ccccc2)c1-c1ccccc1	none
N#Cc1ccccc1Cn1cc(C#N)c2ccccc21	none
C#CC(CO)N(CCN(Cc1ccccc1)C(C#C)CO)Cc1ccccc1 (stereo not given)	none
O=C(Nc1cccc2nsnc12)c1ccc(F)cc1	none
CCOc1cc(-c2ccc(N)c(OCC)c2)ccc1N	none
O=C(/C(=C/c1ccccc1)c1ccccc1)N1CCCCC1	none
Cc1noc(C)c1CSc1nc2ccccc2c(=O)n1-c1ccccc1	none
O=C1C(C=Nc2ccccc2)=C(O)c2ccccc21	none
COc1cccc(-c2nc(-c3ccc(NC(=O)c4cccs4)cc3)no2)c1	none
O=C(O)C1C2C=CC(O2)C1C(=O)NC1CCCc2ccccc21 (stereo not given)	none
COC(=O)C1=C(N)c2c(F)cccc2C1(C#N)c1ccc(F)cc1 (stereo not given)	none
CSc1cccc(NC(=O)c2ccc(Cl)nc2)c1	none
CCCOc1ccc(-c2nnc(N)s2)cc1	none
OC(COc1ccc2c(c1)CCC2)Cn1cnc2ccccc21 (stereo not given)	none
O=C(Oc1cc(-c2ccccc2)no1)c1ccc(Cl)cc1	none
Cc1ccc(Cl)cc1N1CCN(Cc2nc3ccsc3c(=O)[nH]2)CC1	none
CNc1nc(-c2c[nH]c3ccccc23)cs1	Artemis inh 38
CCOc1cc(C)c(Cl)cc1S(=O)(=O)NCC1CCCO1 (stereo not given)	none
N=c1c2c3c(sc2ncn1CCCO)CCCC3	none
CSc1nc2ccc(S(=O)(=O)NC3CCCCC3)cc2s1	none
Cc1ccc(NC(=O)CCSc2nc(C)cc(C)n2)cc1	none
COc1ccc(C(=O)NCCCn2ccnc2)cc1	none
COc1cc(C)c(Cl)cc1S(=O)(=O)NCC1CCCO1 (stereo not given)	none
Cc1ccc(-c2cc(C(=O)NCCCn3ccnc3)c3cc(Br)ccc3n2)o1	Artemis inh 31
Cc1cccc(OCc2nnc(SCc3cc(=O)n4cc(Br)ccc4n3)o2)c1	none
Cc1cc(C)c(C(N)=O)c(Nc2ccc3c(c2)OCCO3)n1	none
Cc1cc(C)c(C(N)=O)c(Nc2cccc3ccccc23)n1	Artemis inh 34
O=c1c(O)c(-c2ccc3c(c2)OCO3)oc2ccccc12	none
O=C(O)CCN1C(=O)/C(=C/c2ccc(-c3nc4ccccc4s3)o2)SC1=S	none
Cc1ccc(O)c(N=CC2=C(O)c3ccccc3C2=O)c1	Artemis inh 38
Clc1ccc(CNc2nnnn2-c2ccccc2)c(Cl)c1	none
COc1ccc(OC)c(S(=O)(=O)NCC2CCCO2)c1 (stereo not given)	Artemis inh 45
COc1cccc(-c2nnc(SCC(=O)N3CCOCC3)o2)c1	none
CCOC1(OCC)N=C(N)C2(C#N)C(c3ccc(NC(C)=O)cc3)C12C#N (stereo not given)	none
Cc1cccc(NC(=O)c2sc3nc4c(c(-c5cccs5)c3c2N)CN(C)CC4)c1	Artemis inh 40
Cc1[nH][nH]c(=O)c1C(c1c(C)[nH][nH]c1=O)c1cn(Cc2cccc3ccccc23)c2ccccc12	Artemis inh 47
CCOC(=O)C(NC(=O)CC)(Nc1cc(C)on1)C(F)(F)F (stereo not given)	none
C=CCn1c2ccccc2c2nnc(SCCCn3c(=O)[nH]c4ccccc43)nc21	none
Cc1cc(C)n(-c2nc(NCC(C)O)c3c4c(sc3n2)CCCC4)n1 (stereo not given)	Artemis inh 39
CC(=O)N(c1cccc(C)c1)C1SC(=O)N(c2ccccc2)C1=O (stereo not given)	Artemis inh 37
Cc1cccc(OCCSc2cc(C)nc(N)n2)c1	none
Cc1cc(Cl)c(S(=O)(=O)N2CCN(c3ccccc3)CC2)cc1OCC(N)=O	none
CCN(CC)c1ccc(C(=O)n2cnc3ccccc32)cc1	Artemis inh 30
CC(Sc1n[nH]c(N)n1)c1nc2scc(-c3cccs3)c2c(=O)[nH]1 (stereo not given)	none
Cc1ccc(NC(=O)c2ccc(Cl)c(N3C(=O)C=CC3=O)c2)cc1	none
N#Cc1c(-c2ccccc2)nc2n(-c3ccccc3)nc(C(=O)Nc3ccccc3)n2c1=O	none
Cc1cc(/C=N/n2cnnc2)c(C)n1-c1ccc(OCc2ccc(Cl)cc2Cl)cc1	Artemis inh 42
COC(=O)c1cc(-c2c[nH]c3ccccc23)n[nH]1	none
Cc1cccc(NC(=O)CCc2ccc(S(=O)(=O)NC3CCCCC3)cc2)c1	none
CC(C)=CCCC(C)NC(=O)NC1CCCCC1 (stereo not given)	none
CC1CN(C(=O)COc2ncnc3ccccc23)CC(C)O1 (stereo not given)	none
COC(=O)c1sc(OC)cc1OCc1ccc(C)cc1	none
COc1ccc2[nH]c(=O)c(CNc3cccc(C)c3)cc2c1	none
O=C(N/N=C\c1ccccn1)C1COc2cc3ccccc3cc2O1 (stereo not given)	none
CCOC(=O)c1cncc(NC(=O)c2ccccc2)c1	none
O=C(Nc1cccc2nsnc12)c1ccc2c(c1)OCO2	none
COc1ccc(C(=O)CSc2nnc(-c3ccccc3)o2)cc1	none
C=CCOC(=O)c1cc(-c2ccc(/C=C3\C(=O)NC(=O)C(C#N)=C3C)o2)ccc1Cl	Artemis inh 36
OCc1nn2c(c1Br)NC(c1ccccc1)CC2C(F)(F)F (stereo not given)	none
Cc1c(C)n(C)c2ccc(C(=O)Nc3cccc4ccccc34)cc12	none
CCCOc1ccc(N)cc1N	Artemis inh 31
CCOC(=O)c1c(NC(=O)C2c3ccccc3Oc3ccccc32)sc(C(=O)N(CC)CC)c1C	none
CC1=NOC(=O)/C1=C\c1ccc(-c2cccc(Cl)c2)o1	none
O=c1ccc2cc3c([nH]c4ccc(Br)cc43)oc-2c1O	Artemis inh 81
Cc1ccccc1Cn1c(=N)n(CC(=O)c2ccco2)c2ccccc21	none
CC12CCC(C(=O)N3CCc4ccccc43)(CC1=O)C2(C)C (stereo not given)	none
O=C(Nc1cccc2nsnc12)c1ccc(-c2cccc(Cl)c2)o1	Artemis inh 46
COc1ccc(NC(=O)c2cc([N+](=O)[O-])nn2Cc2ccccc2)c(C)c1	none
COC(=O)c1ccc(C2/C(=C(/O)c3ccc(OC)cc3)C(=O)C(=O)N2c2cc(C)on2)cc1 (stereo not given)	none
CC(C)NC(=O)c1sc2nc3c(c(-c4cccs4)c2c1N)CN(C)CC3	none
C=CCOC(=O)C1=C(C)NC(SC)=C(C#N)C1c1ccc(OCC)cc1 (stereo not given)	none
CN1C(=O)/C(=C/c2ccccc2OCc2cccc(F)c2)NC1=S	none
COc1ccc(N=CC2=C(O)c3ccccc3C2=O)cc1	none
CC(=O)Nc1cc(S(=O)(=O)Nc2ccccc2C)c(C)cc1C	none
C=CCOC(=O)C(C#N)c1nc2ccccc2nc1N1CCN(Cc2ccccc2)CC1 (stereo not given)	none
Cc1cc(/C=N/n2cnnc2)c(C)n1-c1cccc(Cl)c1	none
Cc1noc(C)c1COC(=O)CCCc1c[nH]c2ccccc12	none
CCc1nc(C)c(C#N)c2cc(OC)c(OC)cc12	none
Cc1cccc(NC(=O)CC2SC(=O)N(c3ccccc3)C2=O)c1 (stereo not given)	none
Cc1ccc(S(=O)(=O)N(C)CC(=O)N2CCCC2)cc1	none
Cc1onc(-c2c(F)cccc2Cl)c1C(=O)Nc1ccc(S(=O)(=O)Nc2ncccn2)cc1	none
Cc1ccc(NC(=O)CC2SC(=O)N(c3ccccc3)C2=O)cc1 (stereo not given)	none
CCn1c(SC(C)C(=O)NC2CCCc3ccccc32)nnc1-c1cccs1 (stereo not given)	none
